Laboratory results reported in PubChem BioAssay (NCATS).
Inconclusive results are not listed. Activity calls are given as the source filed them. Unless noted, calls come from the whole dose curve; as a rule, active = well fitted curve in the direction sought with a large enough effect; inconclusive = small, poorly fitted or top-dose-only effect, or another doubt; inactive = no such curve, though single readings can be large; an effect the other way counts as inactive or inconclusive.

Tests used:
[1] = biological target: M-phase phosphoprotein 8 (Homo sapiens) (UniProt Q99549); experiment: qHTS Validation Assay for Inhibitors for MPP8 Chromodomain Interactions with Methylated Histone Tails (AID 488949); note: nearly all actives have a fitted effect of over 55% in size; note: potency is the fitted concentration of half-maximal effect
How it was run: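 Disruption of the preformed MPP8–trimethyl-H3K9 peptide complex (both 50 nM, 30 min, RT) is measured after 30 min compound exposure, using AlphaScreen proximity beads; aurintricarboxylic acid titration serves as plate control.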

[2] = biological target: Chromobox protein homolog 1 (Homo sapiens) (UniProt P83916); experiment: qHTS Validation Assay for Inhibitors of HP1-beta Chromodomain Interactions with Methylated Histone Tails (AID 488953); note: nearly all actives have a fitted effect of over 50% in size; note: potency is the fitted concentration of half-maximal effect
Chromobox protein homolog 1 (Homo sapiens), sequence (P83916 whole entry, looked up): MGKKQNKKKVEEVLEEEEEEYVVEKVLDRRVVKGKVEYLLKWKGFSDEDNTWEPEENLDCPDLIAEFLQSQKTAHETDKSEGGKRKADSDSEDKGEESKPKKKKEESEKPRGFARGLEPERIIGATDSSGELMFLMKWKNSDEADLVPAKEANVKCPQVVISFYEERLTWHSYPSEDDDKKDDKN
How it was run: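 AlphaScreen proximity readout: streptavidin donor and Ni-chelate acceptor beads, 10 ug/mL final, 30 min dark, RT. Complex of 50 nM HP1-beta and 50 nM b-H3(1-18)K9me3 formed 30 min, then compound-treated 30 min; PBS pH 7.4/0.01% Tween-20.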

[3] = biological target: Methanococcus maripaludis chaperonin (MmCpn) (UniProt Q6LX38); experiment: High-Throughput Screening for Modulators of Cytosolic Chaperonin Activity: MmCpn Primary Screen (AID 488978);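 note: 50 nM MmCpn enzyme hydrolysing 30 µM ATP at 37 °C; 0% is about no effect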
How it was run: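 Measures ATPase turnover of the M. maripaludis chaperonin (50 nM final) against 30 uM ATP over 10 min at 37C, with compound added 5 min beforehand at room temperature. ADP is quantified by HTRF immunodetection.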

[4] = biological target: Transient receptor potential cation channel subfamily V member 1 (Homo sapiens) (UniProt Q8NER1); experiment: HTS Assay for Compounds that Act as Enhancers of the Vanilloid Receptor 1 (AID 488979); note: 0% is about no effect
Transient receptor potential cation channel subfamily V member 1 (Homo sapiens), sequence (Q8NER1 whole entry, looked up): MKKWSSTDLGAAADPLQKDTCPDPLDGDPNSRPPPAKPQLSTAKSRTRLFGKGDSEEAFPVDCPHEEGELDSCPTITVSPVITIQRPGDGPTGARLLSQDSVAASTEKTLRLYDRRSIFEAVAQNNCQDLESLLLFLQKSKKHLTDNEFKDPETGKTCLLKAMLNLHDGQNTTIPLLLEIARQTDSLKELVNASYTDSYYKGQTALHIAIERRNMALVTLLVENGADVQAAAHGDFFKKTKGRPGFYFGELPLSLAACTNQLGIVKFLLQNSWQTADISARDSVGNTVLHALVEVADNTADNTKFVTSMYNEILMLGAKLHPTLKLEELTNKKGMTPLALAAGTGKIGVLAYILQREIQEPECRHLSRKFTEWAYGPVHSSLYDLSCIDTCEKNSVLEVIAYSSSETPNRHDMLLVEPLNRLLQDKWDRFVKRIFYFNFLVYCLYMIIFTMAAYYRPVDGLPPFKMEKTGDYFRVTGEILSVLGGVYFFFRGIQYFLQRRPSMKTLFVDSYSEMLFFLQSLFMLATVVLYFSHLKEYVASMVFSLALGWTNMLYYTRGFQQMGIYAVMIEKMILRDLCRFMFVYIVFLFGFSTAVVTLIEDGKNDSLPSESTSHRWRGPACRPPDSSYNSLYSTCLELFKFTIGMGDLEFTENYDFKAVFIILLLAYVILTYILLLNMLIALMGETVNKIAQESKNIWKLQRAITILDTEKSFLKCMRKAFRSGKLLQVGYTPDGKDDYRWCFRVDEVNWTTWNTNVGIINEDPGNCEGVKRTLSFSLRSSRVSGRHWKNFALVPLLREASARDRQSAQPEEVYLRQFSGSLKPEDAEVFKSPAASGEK
How it was run: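 Calcium influx kinetics via Fluo-8 (480/520 nm) in TRPV1-expressing cells, 2000/well cultured overnight at 35.5C. Compound-alone read 3 min (agonist phase), followed by EC20 capsaicin challenge for 2 min (enhancer phase).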

[5] = biological target: Thyrotropin receptor (Homo sapiens) (UniProt P16473); experiment: qHTS Assay for Antagonists of the Thyroid Stimulating Hormone Receptor (AID 488980); note: series mostly up to about 58 µM; 0% is about no effect
How it was run: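 Cells expressing human TSHR (HEK293) are dispensed in HBSS/HEPES containing 70 uM RO 20-1724, compound is added, then TSH at EC80 (4 nM final). Antibody in lysis buffer follows, 30 minutes at room temperature before HTRF detection.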

[6] = biological target: D(1A) dopamine receptor (Homo sapiens) (UniProt P21728); experiment: HTS Assay for Allosteric Agonists of the Human D1 Dopamine Receptor: Primary Screen for Agonists (AID 488981); note: 0% is about no effect
D(1A) dopamine receptor (Homo sapiens), sequence (P21728 whole entry, looked up): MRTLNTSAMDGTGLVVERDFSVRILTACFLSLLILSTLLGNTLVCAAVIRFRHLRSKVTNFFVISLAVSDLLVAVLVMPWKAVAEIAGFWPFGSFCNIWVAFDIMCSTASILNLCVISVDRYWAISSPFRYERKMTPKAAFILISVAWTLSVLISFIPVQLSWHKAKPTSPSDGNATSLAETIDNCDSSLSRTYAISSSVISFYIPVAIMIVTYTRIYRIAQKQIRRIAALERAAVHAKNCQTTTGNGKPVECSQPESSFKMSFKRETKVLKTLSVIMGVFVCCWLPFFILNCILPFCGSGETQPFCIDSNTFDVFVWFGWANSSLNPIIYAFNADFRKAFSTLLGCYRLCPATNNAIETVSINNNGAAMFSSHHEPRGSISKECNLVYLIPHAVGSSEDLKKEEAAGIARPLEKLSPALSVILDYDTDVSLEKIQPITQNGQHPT
How it was run: (§1)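 Calcium flux in an inducible, force-coupled HEK293 Trex D1 line (overnight at 30 C): agonist mode is the 180 s kinetic read after compound; potentiator mode is the following 180 s read after dopamine at EC20.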

[7] = biological target: D(1A) dopamine receptor (Homo sapiens) (UniProt P21728); experiment: HTS Assay for Allosteric Agonists of the Human D1 Dopamine Receptor: Primary Screen for Potentiators (AID 488982); note: 0% is about no effect
How it was run: as §1

[8] = biological target: D(1A) dopamine receptor (Homo sapiens) (UniProt P21728); experiment: HTS Assay for Allosteric Agonists of the Human D1 Dopamine Receptor: Primary Screen for Antagonists (AID 488983);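 note: calcium flux response to an EC80 dopamine challenge measured with no-wash dye; % is set by controls: 0 for no effect and ±100 for the full control effect; nearly all actives have a fitted effect of over 65% in size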
How it was run: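 Calcium flux readout, no-wash dye, inducible HEK293 T-REx D1 line (force-coupled). Compound added after 10 s baseline, 180 s kinetic read; then dopamine at EC80, further 180 s read.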

[9] = biological target: ATPase family AAA domain-containing protein 5 (Homo sapiens) (UniProt Q96QE3); experiment: Validation screen for small molecules that inhibit ELG1-dependent DNA repair in human embryonic kidney (HEK293T) cells expressing luciferase-tagged ELG1 (AID 493107); note: nearly all actives have a fitted effect of over 70% in size; note: potency is the fitted concentration of half-maximal effect
How it was run: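 ELG1-luciferase HEK293T reporter; 5-fluorouridine + compound/DMSO, 16 hr, 37 °C, 5% CO2; ONE-Glo 30 min RT; luminescence read, qHTS format.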

[10] = biological target: Thyrotropin-releasing hormone receptor (Homo sapiens) (UniProt P34981); experiment: qHTS for Small Molecule Agonists and Allosteric Enhancers of Human TRH Receptor: Validation Screen for Agonists (AID 493127;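 active = calcium activation more than 3 SD above the typical response in the agonist read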;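 note: intracellular calcium rise by fluo-8 fluorescence before TRH EC20 addition; 0% is about no effect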); conditions: TRH receptor agonist cell assay; at 2 µM; stronger effect = higher value
Thyrotropin-releasing hormone receptor (Homo sapiens), sequence (P34981 whole entry, looked up): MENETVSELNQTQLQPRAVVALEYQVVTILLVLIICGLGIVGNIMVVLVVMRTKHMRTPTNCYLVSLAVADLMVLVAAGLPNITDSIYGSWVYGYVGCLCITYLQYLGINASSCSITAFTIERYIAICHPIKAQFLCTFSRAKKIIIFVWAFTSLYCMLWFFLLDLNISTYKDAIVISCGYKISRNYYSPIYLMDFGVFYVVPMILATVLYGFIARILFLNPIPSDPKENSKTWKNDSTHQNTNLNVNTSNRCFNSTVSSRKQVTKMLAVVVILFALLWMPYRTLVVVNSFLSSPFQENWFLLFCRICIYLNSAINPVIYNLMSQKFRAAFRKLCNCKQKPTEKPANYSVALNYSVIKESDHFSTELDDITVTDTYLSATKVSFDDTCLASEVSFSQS
How it was run: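 Read-out: intracellular calcium release measured kinetically by FDSS (fluo-8, ex 480/em 530 nm), 1 reading/s after a 10-cycle baseline. TRHR cells, 2000/well, cultured 18 h at 33.5C, dye-loaded at room temp. Compound-evoked positive calcium signal flags agonists.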

[11] = Nrf2 qHTS screen for inhibitors: Validation (AID 493153; active = well fitted inhibition curve with a large enough effect in the main read-out, with a control signal flat, not every such curve was filed as active); conditions: Potency: luciferase luminescence; viability change: measured here: cytotoxicity max response
How it was run: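 Concentration-response test in A549 ARE_Fluc reporter cells (5% FBS OPTI-MEM), compound exposure 18-24 h at 37°C, 5% CO2. Cell viability measured first by CellTiter-Fluor fluorescence; ARE-driven luciferase luminescence then measured as Nrf2 activity.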

[12] = qHTS for Inhibitors of Cell Surface uPA Generation: Validation Assay (AID 493164);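 note: RAW 264.7 macrophage cells exposed to compound for 18 h; 0% is about no effect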
How it was run: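 Compounds are titrated over seven points (2.45 nM–38.3 uM final) onto pre-plated RAW 264.7 cells and incubated for 18 h. Retained intracellular ATP, measured with ATP-Lite, indicates blocked lethal factor entry.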

[13] = biological target: Galactokinase (Homo sapiens) (UniProt P51570); experiment: qHTS Validation Assay for Inhibitors of Human Galactokinase (GALK) (AID 493189); note: 0% is about no effect
Galactokinase (Homo sapiens), sequence (P51570 whole entry, looked up): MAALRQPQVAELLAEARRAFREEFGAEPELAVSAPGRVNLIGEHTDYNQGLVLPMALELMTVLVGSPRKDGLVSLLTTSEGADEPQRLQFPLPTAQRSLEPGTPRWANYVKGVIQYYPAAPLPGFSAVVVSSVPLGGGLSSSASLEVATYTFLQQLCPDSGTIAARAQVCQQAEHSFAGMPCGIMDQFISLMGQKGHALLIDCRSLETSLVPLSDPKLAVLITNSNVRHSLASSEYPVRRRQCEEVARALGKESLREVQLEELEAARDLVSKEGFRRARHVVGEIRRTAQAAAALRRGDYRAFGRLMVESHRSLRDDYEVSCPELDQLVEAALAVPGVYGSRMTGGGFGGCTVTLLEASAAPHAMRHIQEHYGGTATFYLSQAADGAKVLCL
How it was run: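 Compounds were pin-transferred into ATP buffer, then GALK-galactose mix was added (final 5 nM enzyme, 100 uM galactose, 35 uM ATP). After 1 h at room temperature, remaining ATP was measured luminescently.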

[14] = Validation screen for small molecules that induce DNA re-replication in SW480 colon adenocarcinoma cells (AID 504364); note: 0% is about no effect
How it was run: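 Read-out: total Hoechst intensity of nuclei by fluorescence scanning imager; hits raise the fraction of nuclei with elevated DNA content. Cells received compound for 48 hr at 37 C before a 40 min stain.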

[15] = biological target: Peptidyl-prolyl cis-trans isomerase NIMA-interacting 1 (Homo sapiens) (UniProt Q13526); experiment: qHTS Validation Assay to Find Inhibitors of Pin1 (AID 504536; active = well fitted inhibition curve with a large enough effect in the polarisation, with a control signal flat, not every such curve was filed as active; the % refers to the polarisation;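 note: 0% = full Pin1 enzyme wells and -100% = no-enzyme wells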)
Peptidyl-prolyl cis-trans isomerase NIMA-interacting 1 (Homo sapiens), sequence (Q13526 whole entry, looked up): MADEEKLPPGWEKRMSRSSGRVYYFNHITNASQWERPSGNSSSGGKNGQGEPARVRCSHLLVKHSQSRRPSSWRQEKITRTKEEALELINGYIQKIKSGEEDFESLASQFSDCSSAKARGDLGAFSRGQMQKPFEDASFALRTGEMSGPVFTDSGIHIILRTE
How it was run: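 Fluorescence polarization competition: compounds (titration) displace HiFluor-488-labeled Pin1-1b peptide from Pin1 (0.3 uM final) in pH 7.5 HEPES buffer with DTT, 10 min at room temperature; %Activity normalized to no-enzyme wells, curves fitted.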

[16] = biological target: Phosphoglycerate kinase, glycosomal (Trypanosoma brucei brucei) (UniProt P07378); experiment: qHTS Validation Assay to Find Inhibitors of Phosphoglycerate Kinase (AID 504547);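 note: control wells lack PGK and mark full inhibition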
Phosphoglycerate kinase, glycosomal (Trypanosoma brucei brucei), sequence (P07378 whole entry, looked up): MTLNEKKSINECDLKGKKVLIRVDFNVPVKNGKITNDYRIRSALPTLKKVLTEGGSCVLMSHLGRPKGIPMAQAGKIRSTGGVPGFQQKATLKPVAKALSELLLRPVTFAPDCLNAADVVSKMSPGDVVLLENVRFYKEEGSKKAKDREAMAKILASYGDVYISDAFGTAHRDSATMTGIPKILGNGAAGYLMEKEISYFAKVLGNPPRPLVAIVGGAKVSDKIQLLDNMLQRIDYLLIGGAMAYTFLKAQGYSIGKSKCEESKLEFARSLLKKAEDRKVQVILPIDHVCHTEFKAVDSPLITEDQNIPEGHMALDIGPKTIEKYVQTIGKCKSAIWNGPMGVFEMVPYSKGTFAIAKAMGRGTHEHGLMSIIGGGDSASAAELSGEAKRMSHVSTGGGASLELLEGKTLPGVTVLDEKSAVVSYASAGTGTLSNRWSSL
How it was run: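 Luminescence end-point (Kinase-Glo Plus, 10 min) after a 60 min room-temperature coupled reaction. GAPDH at 100nM final supplies 1,3-BPG to PGK. Buffer: 100mM TEA pH 7.6, 5mM MgCl2, 0.01% Tween-20. Wells lacking PGK served as controls.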

[17] = biological target: phosphoglycerate mutase (Leishmania major) (UniProt Q4Q090); experiment: qHTS Validation Assay to Find Inhibitors of Phosphoglycerate Mutase (AID 504548);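 note: end-point luminescence from Kinase-GloPlus after the PGAM reaction; series mostly up to about 58 µM; % is set by controls: 0 for no effect and ±100 for the full control effect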
phosphoglycerate mutase (Leishmania major), sequence (Q4Q090 1-553): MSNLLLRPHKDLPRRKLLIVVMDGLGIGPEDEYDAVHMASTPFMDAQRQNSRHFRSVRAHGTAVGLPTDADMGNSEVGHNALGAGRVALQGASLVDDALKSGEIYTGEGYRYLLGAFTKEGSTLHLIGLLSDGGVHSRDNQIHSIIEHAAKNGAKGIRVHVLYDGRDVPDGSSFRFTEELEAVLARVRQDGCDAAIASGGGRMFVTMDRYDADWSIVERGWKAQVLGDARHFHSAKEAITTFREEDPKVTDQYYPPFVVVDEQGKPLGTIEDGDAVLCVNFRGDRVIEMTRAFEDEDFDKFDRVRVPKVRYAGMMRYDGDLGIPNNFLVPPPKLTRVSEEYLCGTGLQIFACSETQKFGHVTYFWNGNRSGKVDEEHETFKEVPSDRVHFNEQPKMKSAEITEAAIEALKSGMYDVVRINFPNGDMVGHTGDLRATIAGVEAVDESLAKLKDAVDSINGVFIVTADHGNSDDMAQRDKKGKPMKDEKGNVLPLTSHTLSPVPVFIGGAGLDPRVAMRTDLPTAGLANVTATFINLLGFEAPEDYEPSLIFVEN
How it was run: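 L. major PGAM (1.25nM final) was added to substrate buffer and pinned compound, incubated 45 minutes at room temperature, then Kinase-GloPlus added; luminescence read after 10 minutes. Buffer: 100 mM TEA pH 7.6, 5 mM MgCl2, 0.01% Tween-20.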

[18] = biological target: Ubiquitin carboxyl-terminal hydrolase 1 (Homo sapiens) (UniProt O94782); experiment: Inhibitors of USP1/UAF1: Pilot qHTS (AID 504865);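 note: rhodamine fluorescence freed from ubiquitin-rhodamine substrate followed over time; top concentration of the series differs between compounds; % is set by controls: 0 for no effect and ±100 for the full control effect; nearly all actives have a fitted effect of over 35% in size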
Ubiquitin carboxyl-terminal hydrolase 1 (Homo sapiens), sequence (O94782 whole entry, looked up): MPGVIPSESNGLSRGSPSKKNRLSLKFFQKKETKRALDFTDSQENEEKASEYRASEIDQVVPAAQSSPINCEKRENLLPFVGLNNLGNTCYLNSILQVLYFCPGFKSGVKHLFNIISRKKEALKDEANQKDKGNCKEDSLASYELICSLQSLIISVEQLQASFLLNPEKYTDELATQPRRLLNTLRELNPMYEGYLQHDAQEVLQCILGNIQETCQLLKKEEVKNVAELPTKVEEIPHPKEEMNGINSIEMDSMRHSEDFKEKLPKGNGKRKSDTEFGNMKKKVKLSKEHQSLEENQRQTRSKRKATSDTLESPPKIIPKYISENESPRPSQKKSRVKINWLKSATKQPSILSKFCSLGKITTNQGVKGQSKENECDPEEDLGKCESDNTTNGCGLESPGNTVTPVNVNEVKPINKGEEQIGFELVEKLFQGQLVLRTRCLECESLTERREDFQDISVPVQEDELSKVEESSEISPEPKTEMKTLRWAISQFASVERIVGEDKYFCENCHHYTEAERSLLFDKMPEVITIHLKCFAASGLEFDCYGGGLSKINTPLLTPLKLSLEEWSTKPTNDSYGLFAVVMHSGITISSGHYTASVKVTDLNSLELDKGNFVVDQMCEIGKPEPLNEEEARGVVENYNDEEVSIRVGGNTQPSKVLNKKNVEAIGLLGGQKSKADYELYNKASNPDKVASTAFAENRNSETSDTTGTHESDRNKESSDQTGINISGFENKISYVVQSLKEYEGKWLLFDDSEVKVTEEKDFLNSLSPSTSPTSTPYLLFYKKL
How it was run: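 Kinetic fluorescence assay: 1nM USP1/UAF1, 15 min compound preincubation, then 150nM Ub-Rho; 480/540 nm.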

[19] = biological target: ATP-dependent 6-phosphofructokinase (Trypanosoma brucei brucei) (UniProt O15648); experiment: qHTS Assay to Find Inhibitors of T. brucei phosphofructokinase: hit validation (AID 492961);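 note: luminescence reports ADP formed as PFK phosphorylates fructose-6-phosphate with ATP; series mostly up to about 51 µM; % is set by controls: 0 for no effect and ±100 for the full control effect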
ATP-dependent 6-phosphofructokinase (Trypanosoma brucei brucei), sequence (O15648 whole entry, looked up): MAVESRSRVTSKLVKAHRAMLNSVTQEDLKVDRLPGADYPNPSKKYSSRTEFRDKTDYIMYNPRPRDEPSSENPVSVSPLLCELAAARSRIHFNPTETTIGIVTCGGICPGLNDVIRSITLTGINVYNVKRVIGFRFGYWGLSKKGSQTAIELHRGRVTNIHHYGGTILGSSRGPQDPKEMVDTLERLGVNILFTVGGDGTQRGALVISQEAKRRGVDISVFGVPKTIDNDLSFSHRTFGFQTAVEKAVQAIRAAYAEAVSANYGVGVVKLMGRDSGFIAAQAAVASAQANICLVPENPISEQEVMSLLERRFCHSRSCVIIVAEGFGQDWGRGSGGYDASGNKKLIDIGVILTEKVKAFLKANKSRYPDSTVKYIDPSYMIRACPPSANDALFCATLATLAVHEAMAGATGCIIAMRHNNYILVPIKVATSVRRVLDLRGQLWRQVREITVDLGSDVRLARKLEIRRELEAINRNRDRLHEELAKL
How it was run: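 Measures ADP output of PFK (1.25 nM) at 0.1 mM ATP, 0.5 mM F6P, pH 8.0 TEA buffer with 5 mM MgCl2. No-enzyme wells define full inhibition; uninhibited enzyme wells define zero.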

[20] = Validation screen for small molecules that induce genotoxicity in human embryonic kidney (HEK293T) cells expressing luciferase-tagged ELG1 (AID 493106); note: 0% is about no effect
How it was run: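 qHTS format; 2,000 HEK293T ELG1-luc cells/well; 23 nL compound via pin tool; 16 hr, 37 °C/5% CO2; ONE-Glo, 30 min RT; luminescence read.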

CCN(Cc1ccncc1)C(=O)C(CO)c1ccccc1 (stereo not drawn)
inactive: Potency [1] | Potency [2] | outcome [3] | outcome [4] | outcome [5] | Potency [6] | Potency [7] | Potency [8] | Potency [9] | activation [10] 0.375% | Potency [11] | outcome [12] | outcome [13] | outcome [14] | outcome [15] | outcome [16] | outcome [17] | Potency [18]
-1.19%: viability change [11]

COC(=O)[C@H]1[C@H]2C[C@@H]3c4[nH]c5cc(OC)ccc5c4CCN3C[C@H]2C[C@@H](OC(=O)c2cc(OC)c(OC)c(OC)c2)[C@@H]1OC
-13.6%: viability change [11]
active: Potency [1] 20 µM | Potency [2] 39.8 µM | Potency [9] 11.6 µM
inactive: outcome [3] | outcome [4] | outcome [5] | Potency [6] | Potency [7] | Potency [8] | outcome [19] | Potency [11] | outcome [12] | outcome [13] | outcome [16] | outcome [17]

O=C(O)CN(CCOCCOCCN(CC(=O)O)CC(=O)O)CC(=O)O
3.82%: viability change [11]
inactive: Potency [1] | Potency [2] | outcome [3] | outcome [4] | outcome [5] | Potency [6] | Potency [7] | Potency [8] | outcome [19] | Potency [20] | Potency [9] | Potency [11] | outcome [12] | outcome [13] | outcome [14] | outcome [15] | outcome [16] | outcome [17] | Potency [18]

CCn1nc(C(=O)O)c(=O)c2cc3c(cc21)OCO3
-1.17%: viability change [11]
inactive: Potency [1] | Potency [2] | outcome [3] | outcome [4] | outcome [5] | Potency [6] | Potency [7] | Potency [8] | outcome [19] | Potency [20] | Potency [9] | Potency [11] | outcome [12] | outcome [13] | outcome [14] | outcome [15] | outcome [16] | outcome [17] | Potency [18]

CCCCNc1ccc(C(=O)OCCN(C)C)cc1
inactive: Potency [1] | Potency [2] | outcome [3] | outcome [4] | outcome [5] | Potency [6] | Potency [7] | Potency [8] | outcome [19] | Potency [20] | Potency [9] | activation [10] 1.31% | outcome [12] | outcome [13] | outcome [14] | outcome [15] | outcome [16] | outcome [17] | Potency [18]

C=CCc1ccccc1OCC(O)CNC(C)C (stereo not drawn)
inactive: Potency [1] | Potency [2] | outcome [3] | outcome [4] | outcome [5] | Potency [6] | Potency [7] | Potency [8] | Potency [20] | Potency [9] | activation [10] 0.312% | outcome [12] | outcome [13] | outcome [14] | outcome [15] | outcome [16] | outcome [17] | Potency [18]

C[N+](C)(C)CCOC(N)=O
14%: viability change [11]
active: activation [10] 30.9%
inactive: Potency [1] | Potency [2] | outcome [3] | outcome [4] | outcome [5] | Potency [6] | Potency [7] | Potency [8] | outcome [19] | Potency [20] | Potency [9] | Potency [11] | outcome [12] | outcome [13] | outcome [14] | outcome [15] | outcome [16] | outcome [17] | Potency [18]
